# Source: PubChem BioAssay AID1850 (Southern Research Specialized Biocontainment Screening …, 2009)
# Hit rate of the full screen: of about 310,000 compounds, about 1,000 (0.32%) were called active. The rule behind the calls is not given here. A selection follows. Results with a measured potency or affinity are listed apart.
# Test: PhoP regulon inhibitors, Salmonella typhi PhoP promoter GFP reporter, confirmatory (AID 1850);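 note: 0% = induced wells with vehicle and 100% = uninduced wells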
# Conditions: fluorescence, 4 h, at 50 µM, active compounds read high
row,Structure (SMILES),inhibition
1,COc1cc(C(=O)NCC(=O)N/N=C(\C)Cc2ccccc2)cc(OC)c1OC,8.05% (inactive)
2,Cc1cccc(CC(C)NC(=O)c2cc(COc3ccc(C)c(C)c3)on2)n1 (configuration not stated),-0.63% (inactive)
3,CCN(CC(=O)N1CCC(C(N)=O)CC1)S(=O)(=O)c1ccc(Cl)cc1,-8.55% (inactive)
4,Cc1ccc(-c2noc(CSc3nnc(CCc4ccccc4)n3-c3ccccc3)n2)cc1,-7.22% (inactive)
5,CCCCc1ccc(NC(=O)Nc2c(C)n(C)n(-c3ccccc3)c2=O)cc1,-5.72% (inactive)
6,O=C(NNC(=O)C1C2C=CC(C2)C1C(=O)O)c1cc(Cl)ccc1O (configuration not stated),-4.67% (inactive)
7,COc1ccc(C2NCCc3c2[nH]c2ccccc32)cc1CSc1nc2ccccc2s1 (configuration not stated),-3.05% (inactive)
8,COc1cc(C2NCCc3c2[nH]c2ccccc32)ccc1OC(C)C (configuration not stated),-4.21% (inactive)
9,CC(=O)N1CCN(S(=O)(=O)c2cccc(C(=O)NNC(=O)COc3ccc(Cl)cc3C)c2)CC1,3.91% (inactive)
10,COc1ccc(Cn2c(O)c(/C=N/NC(=O)c3ccccc3O)c(=O)[nH]c2=O)cc1,-3.02% (inactive)
11,Cc1ccccc1NC(=S)NCC(c1cccnc1)N(C)C (configuration not stated),4.06% (inactive)
12,CSc1ccc(CN2CCc3c([nH]c4ccccc34)C2)cc1,2.22% (inactive)
13,COc1ccccc1CN1CCc2c([nH]c3ccccc23)C1,3.76% (inactive)
14,Cc1cccc(CN2CCc3c([nH]c4ccccc34)C2)c1,8.05% (inactive)
15,Clc1cccc(CN2CCc3c([nH]c4ccccc34)C2)c1,1.94% (inactive)
16,O=C(C1CCCN(S(=O)(=O)c2cccc3nonc23)C1)N1CCC(Cc2ccccc2)CC1 (configuration not stated),-9.59% (inactive)
17,CS(=O)(=O)c1ccc(Cl)c(C(=O)NC2CCSc3ccccc32)c1 (configuration not stated),12.6% (inactive)
18,COc1ccccc1/C=N/NC(=O)c1ccc(-c2ccccc2)cc1,-0.08% (inactive)
19,COc1ccc(C2CC(=O)C3=C(C2)Nc2ccccc2NC3c2coc3ccccc3c2=O)cc1OC (configuration not stated),-2.61% (inactive)
20,COc1ccc(Nc2cc(C)nc3c(C)cccc23)cc1OC,-3.72% (inactive)
21,Cc1cc(Nc2ccc(C)c(C)c2)c2ccccc2n1,-4.07% (inactive)

row,Structure (SMILES),inhibition
1,COc1cccc2c(N/N=C/c3ccccc3)cc(C)nc12,0.63% (inactive)
2,Cc1ccc(Nc2cc(C)nc3ccccc23)c(C)c1,10.4% (inactive)
3,COc1ccc2nc(C)cc(N/N=C/c3ccc(F)cc3)c2c1,-3.4% (inactive)
4,CC(=O)c1ccc(Nc2cc(C)nc3c(C)cc(C)cc23)cc1,7.05% (inactive)
5,Cc1ccc2nc(C)cc(N/N=C/c3cccc(O)c3)c2c1,-4.26% (inactive)
6,COc1ccc(/C=N/Nc2cc(C)nc3ccc(OC)cc23)c(OC)c1,0.09% (inactive)
7,CCCCOc1ccc(NC(=O)C(=O)NCCCn2ccnc2)cc1,-4.73% (inactive)
8,CC[C@H](C)[C@@H]1NC(=O)c2cc([N+](=O)[O-])cc(F)c2NCCCC[C@@H](C(N)=O)NC(=O)[C@H](CCCCN)NC1=O,1.42% (inactive)
9,CCOc1ccc(CNc2nnnn2C)cc1OC,-3.66% (inactive)
10,COc1ccc(NS(=O)(=O)c2cccc(NC(=O)NCCCl)c2)cc1,-19.5% (inactive)
11,CC(=O)Nc1ccc(/C=N/N2C(=O)NC(C)(c3ccc(OC(F)F)cc3)C2=O)cc1 (configuration not stated),-10% (inactive)
12,Cc1ccc(NC(=O)CSCC(=O)Nc2ncc3c(n2)CC(c2ccco2)CC3=O)cc1 (configuration not stated),2.49% (inactive)
13,CCOc1cc(/C=C2\CCCC(C(=O)C(F)(F)F)=C2O)ccc1O,-4.72% (inactive)
14,CN(CC(=O)Nc1cccc(F)c1)C(=O)c1ccncc1,-3.54% (inactive)
15,CCOC(=O)N1CCN(C2CCCN(C(=O)c3ccccc3SC)C2)CC1 (configuration not stated),4.8% (inactive)
16,O=C(COc1ccccc1C(=O)c1cnn(-c2ccccc2)c1)Nc1ccccc1,-4.89% (inactive)
17,COc1cc(OC)cc(C(=O)NNC(=O)c2ccc(S(=O)(=O)N(C)c3ccccc3OC)cc2)c1,15.6% (inactive)
18,COc1ccc(Nc2cc(C)nc3ccccc23)cc1,13.4% (inactive)
19,Cc1cc(N/N=C/c2ccc(O)cc2O)c2ccccc2n1,-3.45% (inactive)
20,Cc1cc(N/N=C/c2ccc(N(C)C)cc2)c2ccccc2n1,0.75% (inactive)
21,Cc1cccc(Nc2cc(C)nc3ccccc23)c1,5.71% (inactive)

row,Structure (SMILES),inhibition
1,COc1cccc2c(N/N=C/c3ccc(O)c(O)c3)cc(C)nc12,-4.34% (inactive)
2,Cc1cc(N/N=C/c2ccccc2O)c2ccccc2n1,-0.61% (inactive)
3,Cc1cccc(N2C(=O)C(Oc3ccc(Cl)cc3Cl)C2C(=O)O)c1C (configuration not stated),-8.69% (inactive)
4,Cc1nnc(Cn2cnc3c2c(=O)n(C)c(=O)n3C)o1,6.26% (inactive)
5,O=C(COc1ccc(/C=N/NC(=O)c2ccncc2)cc1)Nc1ccccc1,-0.13% (inactive)
6,CCOC(=O)c1c(-c2ccccc2)oc2ccc(OCC(O)CN(C)C)cc12 (configuration not stated),-1.17% (inactive)
7,CCOC(=O)c1c(-c2ccccc2)oc2ccc(OCC)cc12,-1.51% (inactive)
8,Cc1ccc(-n2ncc3c(SCc4ccccn4)ncnc32)c(C)c1,-1.44% (inactive)
9,c1ccc(Cn2ccc(-c3cnc(-c4ccccc4)s3)n2)cc1,9.82% (inactive)
10,Nc1[nH]ncc1-c1ccc(Cl)cc1,9.56% (inactive)
11,Nc1[nH]ncc1-c1ccc(F)cc1,-6.64% (inactive)
12,CCc1nnc(NC(=O)Nc2ccccc2OC)s1,1.12% (inactive)
13,CCc1ccc(N2CC(C(=O)N/N=C/c3cccc([N+](=O)[O-])c3)CC2=O)cc1 (configuration not stated),-13.7% (inactive)
14,COc1ccccc1/C=N/NC(=O)c1cccc(NC(=O)c2ccccc2C)c1,8.56% (inactive)
15,CCc1ccc(N2CC(C(=O)N/N=C/c3ccccc3)CC2=O)cc1 (configuration not stated),-5.31% (inactive)
16,COc1ccc(N2CC(C(=O)N/N=C/c3ccc([N+](=O)[O-])cc3)CC2=O)cc1 (configuration not stated),0.01% (inactive)
17,COc1ccc(N2CC(C(=O)Nc3ccc([N+](=O)[O-])cc3Br)CC2=O)cc1 (configuration not stated),6.01% (inactive)
18,Cc1cc(C(=O)N/N=C/c2cc(Cl)cc([N+](=O)[O-])c2O)c2ccccc2n1,15.1% (inactive)
19,CC(C)(C)N/N=C/c1cc(Cl)cc([N+](=O)[O-])c1O,-7.27% (inactive)
20,O=C(N/N=C/c1cc(Cl)cc([N+](=O)[O-])c1O)NC12CC3CC(CC(C3)C1)C2,7.74% (inactive)
